Measured values taken from PubChem BioAssay.

biological target: Left-right determination factor 2 (Homo sapiens) (UniProt O00292); assay: LEFTY2 binders on small-molecule microarrays, primary screen, biochemical, small-molecule microarray, 635 nm fluorescence scan (AID 1110); details: LEFTY2 binding, higher = more signal
Sequence (O00292 whole entry, looked up): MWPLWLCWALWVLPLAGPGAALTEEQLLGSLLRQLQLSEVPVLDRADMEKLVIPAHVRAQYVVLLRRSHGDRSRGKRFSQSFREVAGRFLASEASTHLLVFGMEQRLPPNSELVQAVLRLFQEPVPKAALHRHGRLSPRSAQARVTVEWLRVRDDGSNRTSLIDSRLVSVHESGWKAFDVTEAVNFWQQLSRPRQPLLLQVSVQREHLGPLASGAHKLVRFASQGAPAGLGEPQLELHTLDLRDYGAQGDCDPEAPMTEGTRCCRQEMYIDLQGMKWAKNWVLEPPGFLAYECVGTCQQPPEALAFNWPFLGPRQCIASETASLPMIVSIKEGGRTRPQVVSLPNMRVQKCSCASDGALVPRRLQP

Question: For `COC(=O)c1c(CC[C@@H](CO)NC(=O)N[C@@H](Cc2ccccc2)Cn2cc(C3(O)CCCCC3)nn2)oc(C(C)=O)c1C(=O)OC`, which composite z-score is on record?
Answer: 0.693

Question: Which composite z-score does the source give for `Cc1ccc(S[C@]2(C(=O)NCc3ccccc3)CC(=O)N(Cc3ccccc3Cl)[C@@H]2c2ccc(CO)cc2I)cc1` here?
Answer: -2.11

Question: `COCCOC(=O)N1C(=O)[C@@]2(c3cc(C#Cc4ccc(OC)cc4)ccc31)[C@H](C(=O)N1CCN(c3ncccn3)CC1)[C@H]1C(=O)O[C@H](c3ccccc3)[C@H](c3ccccc3)N1[C@@H]2c1ccc(O)cc1` was tested. Which composite z-score did it give?
Answer: 0.0473

Question: How did the composite z-score turn out when `CC(C)(C)OC(=O)CC[C@@]1(C(=O)NCCN2CCOCC2)N=C(c2ccc(OCCCO)cc2)O[C@@H]1c1ccccc1` was run?
Answer: 0.356

Question: For `COCCOC(=O)N1C(=O)[C@@]2(c3cc(C#CC4(O)CCCCCC4)ccc31)[C@H](C(=O)N1CCCCCCC1)[C@H]1C(=O)O[C@H](c3ccccc3)[C@H](c3ccccc3)N1[C@@H]2c1ccccc1OCCO`, which composite z-score is on record?
Answer: 0.487

Question: How did the composite z-score turn out when `CC(C)c1ccc(NN2C(C(O)c3c(F)cccc3Cl)C=CC3C(=O)N(c4ccccc4)C(=O)C32)cc1` (configuration not stated) was run?
Answer: 0.0094

Question: For `O=C1OCC=C[C@H]2OC34C=CCN(c5ccc6ccccc6c5)C(=O)[C@H]3N(CCCO)C(=O)[C@@H]4[C@@H]12` (some centres not stated), which composite z-score is on record?
Answer: -0.842

Question: How did the composite z-score turn out when `CCCCC(CC)C(O)C1C=CC2C(=O)N(c3ccccc3)C(=O)C2N1Nc1ccccc1` (configuration not stated) was run?
Answer: -0.354

Question: How did the composite z-score turn out when `O=C1C=CC(=O)[C@@H]2CC(COc3ccccc3)=C3[C@@H](CCc4ccccc4)OB(O)C[C@@H]3[C@H]12` was run?
Answer: 0.41

Question: Which composite z-score does the source give for `NC(=O)NCC#Cc1ccc2c(c1)[C@]1(C(=O)N2)[C@H](C(=O)NC[C@H](O)c2ccccc2)[C@H]2C(=O)O[C@H](c3ccccc3)[C@H](c3ccccc3)N2[C@@H]1c1ccc(O)cc1` here?
Answer: 0.691

Question: For `COC(=O)[C@@]1(Cc2ccccc2)[C@H]2c3cc(C(=O)N(C)C)n(Cc4c(-c5ccccc5)noc4C)c3C[C@H]2CN1C(=O)c1ccccc1`, which composite z-score is on record?
Answer: -0.51

Question: For `[N-]=[N+]=Nc1ccccc1[C@H]1OC(c2ccc(OCCCO)cc2)=N[C@@]1(CCS(=O)(=O)c1ccccc1)C(=O)O`, which composite z-score is on record?
Answer: -0.512

Question: `COCCCNC(=O)[C@@]1(C)c2ccccc2C(=O)N(Cc2cc(C(F)(F)F)cc(C(F)(F)F)c2)[C@H]1c1ccc(CO)cc1` was tested. Which composite z-score did it give?
Answer: -1.8

Question: How did the composite z-score turn out when `CC(C)(C)N1CC=CC23O[C@@H]4C=CCOC(=O)[C@@H]4[C@H]2C(=O)N(CCCCCO)[C@@H]3C1=O` (some centres not stated) was run?
Answer: -0.788

Question: `CC(C)N1C(=O)c2ccccc2[C@@H](C(=O)NCCCN(C)C)[C@@H]1c1ccc(CO)cc1` was tested. Which composite z-score did it give?
Answer: -0.89

Question: Which composite z-score does the source give for `COc1ccc(C(=O)Nc2cccc(CN3C(=O)[C@]4(O[C@H](CC(=O)N5CCC[C@H]5CO)[C@@H]([Si](C)(C)c5ccc(OC)cc5)[C@@H]4C)c4ccccc43)c2)cc1` here?
Answer: 0.419

Question: With `O=C(CS)NCCCCCCNC(=O)[C@@H]1C[C@@H]2C(=O)N3CCC[C@H]3C(=O)N2[C@@H]1c1ccc(O)cc1` as the compound, how does the composite z-score read?
Answer: -0.793

Question: With `C=C[C@@H](COC(C)=O)N(Cc1ccccc1[N+](=O)[O-])S(=O)(=O)c1ccc(Br)cc1` as the compound, how does the composite z-score read?
Answer: 1.02

Question: For `COc1cc2c(cc1O)C(C)N(Cc1cccc(OC(F)(F)F)c1)CC2` (configuration not stated), which composite z-score is on record?
Answer: -0.442

Question: How did the composite z-score turn out when `CC(C)N1C(=O)C[C@@](C(=O)NCc2ccccc2)(c2ccc([N+](=O)[O-])cc2)[C@H]1c1ccc(CO)cc1` was run?
Answer: -0.57

Question: Which composite z-score does the source give for `CCCN1C(=O)[C@]2(COC(c3ccc(OCCCO)cc3)=N2)Cc2ccccc21` here?
Answer: -0.196

Question: How did the composite z-score turn out when `COC(=O)C(CC#Cc1ccc2c(c1)[C@]1(C(=O)N2)[C@H](c2ccc(OCCO)cc2)N2[C@H](c3ccccc3)[C@H](c3ccccc3)OC(=O)[C@H]2[C@@H]1C(=O)NC[C@H](O)c1ccccc1)C(=O)OC` was run?
Answer: -0.0571

Question: For `O=C1C2C=CC(C(O)c3ccc(B(O)O)cc3)N(Nc3ccccc3)C2C(=O)N1c1ccccc1` (configuration not stated), which composite z-score is on record?
Answer: -0.158

Question: For `O=C1O[C@H](c2ccccc2)[C@H](c2ccccc2)N2[C@H]1[C@@H](C(=O)NC[C@H](O)c1ccccc1)[C@]1(C(=O)Nc3ccc(C#CCCO)cc31)[C@H]2c1ccc(O)cc1`, which composite z-score is on record?
Answer: -0.47

Question: With `O=C1O[C@@H](c2ccccc2)[C@@H](c2ccccc2)N2[C@@H](c3ccc(O)cc3)[C@]3(C(=O)Nc4ccc(C#CC5=CCCCC5)cc43)[C@@H](C(=O)O)[C@H]12` as the compound, how does the composite z-score read?
Answer: 0.0765

Question: Which composite z-score does the source give for `CCOC(=O)C1=CCC(c2ccc(C#N)cc2)N(S(=O)(=O)c2ccc(C)cc2)C1` (configuration not stated) here?
Answer: 0.47

Question: Which composite z-score does the source give for `CCN(CC)c1ccc(N2CC=CC34O[C@@H]5C=CCCOC(=O)C5[C@H]3C(=O)N(CCCCCO)[C@@H]4C2=O)cc1` (some centres not stated) here?
Answer: -0.48
